Consider seven molecules from publication PMC12136788.

Substitutions are numbered along the chain they refer to. In all, about 24,000 sequences were measured (“enrichment r”: median about 0.99, highest 2% from about 3.7 on). What follows is part of a selection rich in the highest values, with near analogues and random picks from the rest.

First the molecules themselves.
T1: UNK ZnF1-3 (human, UniProt Q9C0B0 31-174)
T1 sequence: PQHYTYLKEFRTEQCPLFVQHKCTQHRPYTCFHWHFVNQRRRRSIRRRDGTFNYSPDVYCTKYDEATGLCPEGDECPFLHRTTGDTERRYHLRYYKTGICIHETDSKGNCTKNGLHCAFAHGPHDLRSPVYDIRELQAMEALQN

B1: chr11:46405157:46405158:+_ENSG00000110492_ENST00000395566|hu_hu|hu_hu_hu_mus_False|78_78 (ssRNA)
RNA: GGGAGUUCUACAGUCCGACGAUCCCCUCCCCACUUUGGGCACUUGGUGUGGGCGUGAAGGCAGGGCCGUGAUUGACAGAGCUGACAGGAAGACAAAAGGCACUGGUGGGUUAUAUCUUGGGCCUGUGGGAGAGGAGGGCUCCGCAACAGAGGAUUGAGCAUCA
B2: 52873384_52873592_4094_CDS_ENSMUSG00000035247_ENSMUST00000042052|mouse|control|control (ssRNA)
RNA: GGGAGUUCUACAGUCCGACGAUCCACCAGGCGCCUCUGCCUUCUAAGAUUAGCUUCUGCUUCUUUAGCUGCUUUCCCUAGUUGGUCUUCGCACACGCCAUUCACAGUGCCAUAGAGUUCAAAGCCGGAGAGCGAGAGGUAGUGCAACAGAGGAUUGAGCAUCA
B3: chr1:183098298:183098299:+_ENSMUSG00000062169_ENSMUST00000134115|mus_hu|FALSE|FALSE (ssRNA)
RNA: GGGAGUUCUACAGUCCGACGAUCUAUAAACAUGGCACCUUUCUGAUUUGCUUAGCCUCAGCAAGCCUGAUGUACUGUAAACUGACAGCCCAAAGGCUCUCUCAACUGCAUGAGUCACUGUUUUGGUUACUAAGAAUAUCUGAACAACAGAGGAUUGAGCAUCA
B4: chr7:149838072:149838073:-_ENSMUSG00000048583_ENSMUST00000000033|mus_hu|FALSE|FALSE (ssRNA)
RNA: GGGAGUUCUACAGUCCGACGAUCUCACUGCCCCCCUGUUACAUGGGGGGGGGGUUUAAUUUGGUUUCUGAGCGCAUAAAGCUAAGGAGGGGUAAAAAAAAAACAAAAAAAAAAAAAAAAGGAAAAAUGCCCCAAGAAACAAAGCAACAGAGGAUUGAGCAUCA
B5: 19964410_19964530_1467_3pUTR_ENSMUSG00000020152_ENSMUST00000000137|mouse|control|control (ssRNA)
RNA: GGGAGUUCUACAGUCCGACGAUCUCUAAAUGCCUACAAAGAAAGAAACAGAGCAGCAGCAACCCCUUGCCCUGGUAAUGUCUGCAAAGAUUUGGUAGCCUUAAACAACCAGAUUUACCCAUAUUAACAAGAAUUUAGCAAUGCCAACAGAGGAUUGAGCAUCA
B6: chr13:112505112:112505113:+_ENSMUSG00000032727_ENSMUST00000109272|mus_mus|FALSE|FALSE (ssRNA)
RNA: GGGAGUUCUACAGUCCGACGAUCCAUAAAGGAUUCGGGGACAGCAAUGCCCAUCUUCAAUCUCUUUGCUGGUCUUUCGGAUUCUUCGCUGCACAUGGGGUUUAACUCUGAGUGAUAAAAUCCAGUCUCAAAUAAAUUAAAACACAACAGAGGAUUGAGCAUCA
B7: chr7:149838072:149838073:-_ENSMUSG00000048583_ENSMUST00000000033|mus_hu|motif|central (ssRNA)
RNA: B4 RNA with U82G, A83G

In this assay the target is T1, UNK ZnF1-3. Description: nsRBNS (natural sequence RNA bind-n-seq); RBNS binding buffer (assumed for nsRBNS): 25 mM Tris pH 7.5, 150 mM KCl, 3 mM MgCl2, 0.01% Triton X-100, 500 ug/ml BSA, 20 U/ml SUPERase-In, 4 C; UNK is unkempt and MSI1 is Musashi-1; names of the RNAs are library labels; protein concentration not given here; high values mean tight binding.
For the molecule B1, the binding signal was determined as 2.23 enrichment R. As for B2, the figure is 1.03 enrichment R. For B3 the value was 0.858 enrichment R; for B4, 12.2 enrichment R; for B5, 1.74 enrichment R.

The molecule B6 returned a binding signal of 1.01 enrichment R.

As to B7, the binding signal is 22.9 enrichment R.
